Values joined by “and” are separate entries in the source; they are usually repeats but may differ in a detail not shown here. Identical values can stand only once. Hit rate of the full screen: of about 430,000 compounds, about 2,600 (0.6%) were called active. Rule as the data show it: active = inhibition mostly above about 37% (no sharp cut-off); inactive = mostly below about 20%. Many of the other results were omitted from the sample, so actives are more common in it than they were.

In the experiment the test system is PriA–SSB C-terminal tail interaction (Klebsiella pneumoniae). Put plainly: inhibitors of Klebsiella pneumoniae PriA binding to SSB C-terminal tail, primary screen, biochemical, AlphaScreen (AID 1272365).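 Also: plate controls were negative control peptide for no effect and reference peptide for full effect.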 Particulars: AlphaScreen SSBct-PriA binding, biotinylated peptide; at 33 µM, stronger effect = higher value.
On to `CCOc1ccc2nc(N(Cc3ccncc3)C(=O)Cc3ccc(F)cc3)sc2c1`, for which the inhibition is 13% (inactive). Take `CC(C)Sc1ccc(C(=O)Nc2nc(-c3ccccn3)cs2)cc1`: the inhibition was 50.6% (inactive). The result for `Oc1c(CN2CCOCC2)ccc(CN2CCOCC2)c1O` reads -7.99% (inactive); that for `CC(=O)OCC1OC(Oc2ccc(C(=O)/C=C/c3ccccc3)cc2)C(OC(C)=O)C(OC(C)=O)C1OC(C)=O` (stereo not drawn), 5% (inactive); that for `O=C(O)CNC(=O)CN1C(=O)S/C(=C\C=C\c2ccccc2)C1=O`, -12% (inactive). The value for `CCOc1cc(-c2nnc(NC(=O)c3cc(Cl)ccc3Cl)o2)cc(OCC)c1OCC` was 0% (inactive). The value for `CCOc1ccc2nc(N(CCN(C)C)C(=O)c3ccc4ccccc4c3)sc2c1` was 14.2% (inactive) and 45% (active); that for `CCCN1CCCc2cc(CCNS(=O)(=O)c3ccc(NC(C)=O)cc3)ccc21` was 85% (active).

Consider `COc1cccc2cc(C(=O)Nc3ccc4nc(N5CCN(C)CC5)sc4c3)oc12`, for which the inhibition is -6% (active).

Turning to `Cc1cc(NC(=O)COC(=O)COc2ccc(Cl)cc2C)c([N+](=O)[O-])cc1C`, the inhibition was 10.3% (inactive).

As for `O=C(c1cccs1)c1ccc(CNS(=O)(=O)CCOc2ccccc2)s1`, the inhibition is -4% (inactive).

On to `C=CCn1c(SCC(=O)N2CCOCC2)nc2scc(-c3ccccc3Cl)c2c1=O`, for which the inhibition was -1% (inactive). The value for `O=C(NCC(F)(F)F)C1CCN(c2cc(-n3cncn3)ncn2)CC1` was 4% (inactive); that for `COc1cccc(NC(=O)c2nn(-c3ccc(OC)cc3OC)c(=O)c3ccccc23)c1` was -7.71% (inactive). The result for `O=C(C1CC=CCC1)N1CCCC(S(=O)(=O)c2ccc(F)cc2)C1` (stereo not drawn) reads -14% (inactive); that for `O=C(OCC(=O)N1CCc2ccccc21)c1ccc([N+](=O)[O-])cc1`, -10.4% (inactive). The value for `N#Cc1nc(-c2ccco2)oc1N1CCN(C(=O)c2ccccc2F)CC1` was 9% (inactive); that for `O=S(=O)(CCc1ccccc1)N1CCN(c2ccc(-c3ccccc3)nn2)CC1` was -3% (inactive). In the case of `CC(=NC1CCN(Cc2ccccc2)CC1)c1c(O)[nH]c(=O)[nH]c1=O`, the inhibition is -3% (inactive). For `CCc1cc(=O)[nH]c2nnc(SCC#N)n12`, the inhibition is -14% (inactive).

With `COc1ccc(OC)c(C(=O)Nc2ccc3nc(N4CCN(C)CC4)sc3c2)c1`, the inhibition was 6% (inactive) and -21% (inactive). The result for `CCOC(=O)c1c(C)n(-c2ccc(C)cc2)c2ccc(OCC(O)CNCc3ccco3)cc12` (stereo not drawn) reads 69% (active).

Regarding `CC(=NNC(=O)c1c[nH]c2ccccc12)c1ccccn1`, the inhibition was 75.7% (active). As to `CCOc1ccc(-c2ccc(=O)n(CC(=O)N3CCOCC3)n2)cc1`, the inhibition was -1% (inactive).

Consider `O=C(c1ccc(=O)[nH]n1)N1CCCC(Cc2nc(-c3ccsc3)no2)C1` (stereo not drawn), for which the inhibition was -8% (inactive). The result for `c1ccc(-c2cn3c(n2)CCc2ccc4cccnc4c2-3)cc1` reads 39.4% (active). As for `O=C(Nc1nc2c(s1)CN(Cc1ccccc1)CC2)c1cc(Cl)sc1Cl`, the inhibition was 23% (inactive). Take `CCC(=O)Nc1c(C)nc2scc(C)n2c1=O`: the inhibition was 13% (inactive). The value for `C=C1Cn2c(nnc2-c2ccc(Br)cc2)S1` was 97% (active). The result for `O=[N+]([O-])c1cc(C(F)(F)F)ccc1NCCc1ccncc1` reads -11.2% (inactive); that for `COc1ccc(CCC(=O)N2CCC(Oc3cc(C)oc(=O)c3)C2)cc1Br` (stereo not drawn), 4% (inactive); that for `COCCNC(=O)NC[C@H]1CCCN1c1ccccc1`, 6% (inactive). On to `COc1cccc(C(=O)N2CC(c3nc(-c4ccccn4)no3)C2)c1`, for which the inhibition was -10% (inactive). The result for `O=C(Nc1nnc(C2CCCO2)o1)c1cc2ccccc2oc1=O` (stereo not drawn) reads 4% (inactive); that for `COc1ccc(NC(=O)CCSc2ccc(C)cc2)c([N+](=O)[O-])c1`, 62% (active). `Cc1ccc(Nc2ccc(NCCN)nn2)nc1`: the inhibition is 89% (active). The value for `Cc1cccc(-n2cnc(C(=O)Nc3cccnc3)c2)n1` was -12.9% (inactive); that for `CC(C)c1nnc(NC(=O)/C=C/c2cccs2)s1` was -6% (inactive); that for `O=C(NCC#CCOc1ccc2c(c1)OCO2)Nc1ccccc1C(F)(F)F` was -21% (inactive).

For the compound `O=C(COc1ccc(F)cc1)Nc1ccc2c(c1)N(C(=O)c1ccco1)CC2`, the inhibition is 0% (inactive). With `O=C(NCc1cccs1)NCc1cccnc1-c1ccsc1`, the inhibition is -6% (inactive). The result for `CCCCc1ccc(Nc2c(C(=O)N3CCSCC3)cnc3nc(C)ccc23)cc1` reads -6% (inactive); that for `COc1ccc(C(=O)CSc2nccn(-c3ccc(C)cc3)c2=O)cc1`, 8% (inactive); that for `COc1ccc2oc(-c3csc(NC(=O)c4ccc(N5C(=O)CCC5=O)cc4)n3)cc2c1`, 6% (inactive).

In the case of `COC(=O)/C=C1\SC(=NNC(=O)c2ccccc2)NC1=O`, the inhibition is -6.67% (inactive).

For `CSc1cccc(-c2nnc(NC(=O)c3ccc(Cl)s3)o2)c1`, the inhibition is 11% (inactive) and 4% (inactive).

Take `NS(=O)(=O)c1ccc(CNC(=O)c2ccc(Cl)cc2[N+](=O)[O-])cc1`: the inhibition is -24.6% (inactive).

For the compound `Cc1cc(C)n(-c2nc(O)cc(=O)[nH]2)n1`, the inhibition was 5.59% (inactive). Take `O=C(Cc1csc(NC(=O)c2ccccc2)n1)NCc1ccccn1`: the inhibition was 0% (inactive). The value for `CC(=O)N(C)c1ccc(OC[C@@H](O)CN(c2ccc(C)cc2)S(=O)(=O)c2ccc(C)cc2)cc1` was -17% (inactive); that for `CN(C)c1nn(CC(=O)NCc2ccc3c(c2)OCO3)cc1-c1ccc(Cl)cc1` was 1% (inactive). For `O=C(c1ccc(-c2cccs2)cc1)N1CC(Oc2nccs2)C1`, the inhibition is -9% (inactive). On to `Cc1cc([N+](=O)[O-])c(N2CCC[C@@H]2C(=O)O)c([N+](=O)[O-])c1`, for which the inhibition was -16.2% (inactive). On to `COc1ccc(-c2cc(C3CCN(c4ncccc4[N+](=O)[O-])CC3)[nH]n2)cc1`, for which the inhibition is 47.3% (active).

Turning to `COc1ccc(CC2(C)OC(c3ccc(C(C)(C)C)cc3)=NN2C(C)=O)cc1` (stereo not drawn), the inhibition is 62.5% (active). For the compound `C/C(=N/N=C1/NC(=O)CS1)c1ccccc1`, the inhibition was -2% (inactive). As for `Cc1cc(-c2nnc(NC(=O)C(c3ccccc3)c3ccccc3)o2)nn1C`, the inhibition was 85% (active). The result for `Cc1ccc(NC(=O)Cc2csc(SCC(=O)c3ccc4c(c3)OCO4)n2)cc1F` reads 0% (inactive). Take `CN(c1ccccc1)c1ccc([N+](=O)[O-])c2nonc12`: the inhibition is 32.9% (inactive). The value for `Cc1ccc(Nc2cc(C)nc3c(C)ccc([N+](=O)[O-])c23)cc1` was 106% (active); that for `Cc1c(C(=O)O)cccc1-c1ccc(C=NNc2ccc(Br)cc2)o1` was 0.6% (inactive); that for `CSc1ccc(NC(=O)c2ccccc2F)nn1` was 2% (inactive). In the case of `Cc1noc(C)c1CC(=O)NCCn1cnc2ccsc2c1=O`, the inhibition is -1% (inactive). In the case of `O=C(Nc1nnc(C2CCCO2)o1)c1sc2ccccc2c1Cl` (stereo not drawn), the inhibition was 34% (inactive).

For `COc1ccc(OC)c(C(=O)Nc2nnc(Cc3ccc(Cl)s3)o2)c1`, the inhibition was -12% (inactive). The value for `NC(=NOC(=O)c1ccc(=O)n(Cc2ccccc2)c1)c1ccccn1` was 3.95% (inactive). `O=C(c1ccc(S(=O)(=O)NCc2cccnc2)o1)N1CCC(Cc2ccccc2)CC1`: the inhibition was 5% (inactive). Take `O=C(CSc1nnc(-c2ccc3c(c2)OCCO3)o1)Nc1nc(-c2ccccc2)cs1`: the inhibition was -3% (inactive). The result for `O=C(Nc1nc2ccccc2s1)C(=O)NC1CC1` reads 3% (inactive); that for `Cc1cnc2n(c1=O)C[C@H](C(=O)Nc1ccc(OC(F)(F)F)cc1)CS2`, -1% (inactive); that for `COc1cc(NC(=O)NCCc2ccc3c(c2)CCCN3C)cc(OC)c1`, 63% (active). Take `NCCc1csc2nc(-c3cccc(F)c3)nn12`: the inhibition is 16% (inactive).

`CC(=O)c1ccc(S(=O)(=O)N2CC(S(=O)(=O)c3ccc(Cl)cc3)C2)cc1`: the inhibition is -15% (inactive).

Turning to `CCSc1ccccc1C(=O)N1CCN(c2ccc(-c3ccccn3)nn2)CC1`, the inhibition is 161% (active). The result for `Cc1ccc(C(=O)N/C(=C\c2cccs2)C(=O)NCCc2ccccn2)cc1C` reads -25.3% (inactive). As for `COC(=O)c1ccc2c(=O)n(CCCC(=O)NCc3cccs3)c(=S)[nH]c2c1`, the inhibition was -3% (inactive). Regarding `CCOc1ccccc1C(=O)N1CCC(Oc2cccc(C)n2)CC1`, the inhibition is -8% (inactive). The value for `COc1ccc(S(=O)(=O)NCCn2nc(-c3ccncc3)ccc2=O)cc1F` was -6% (inactive); that for `O=C(C1CCCC1)N1CCc2ccc(NS(=O)(=O)CCc3ccccc3)cc21` was 5% (inactive); that for `CC1(C)CC(=O)c2sc(NC(=O)C3CCCCN3S(C)(=O)=O)nc2C1` (stereo not drawn) was -7% (inactive). On to `CCOC(=O)c1ccc(NC(=O)CSc2nnc(-c3cccs3)n2-n2cccc2)cc1`, for which the inhibition is 0% (inactive). With `OC(COc1ccc2c(c1)CCC2)CN1CCN(c2cccc(Cl)c2)CC1` (stereo not drawn), the inhibition was -11% (inactive). As to `C=CCn1c(C)cc(C2=NNC(=NCC)SC2)c1C`, the inhibition is 29.4% (inactive). In the case of `COc1cc(CO)ccc1OCC(=O)Nc1cccc2ccccc12`, the inhibition is -4.4% (inactive). For the compound `CCOC(=O)CSc1ncc(-c2ccc(OC)cc2)n1-c1ccccc1C`, the inhibition was 53% (active). `NC(=O)c1ccccc1NC(=O)c1cccn(Cc2cccc(F)c2)c1=O`: the inhibition is 4% (inactive). Consider `CN(C)C(CNC(=O)Nc1ccc2c(c1)OCO2)c1ccsc1` (stereo not drawn), for which the inhibition is -7% (inactive). For the compound `CC(C)C1Nc2ccccc2C(=O)N1CC(=O)Nc1nc(-c2ccccn2)cs1` (stereo not drawn), the inhibition was 94.5% (active). The result for `CCCN1CCCc2cc(CCNC(=O)CCC3CCCC3)ccc21` reads 63% (active). The value for `CCc1ccc(Nc2ccc([N+](=O)[O-])c3nonc23)cc1` was 79.3% (active); that for `COc1cc2nc(N(CCN(C)C)C(=O)c3ccc(S(=O)(=O)N(C)Cc4ccccc4)cc3)sc2cc1OC` was 24% (inactive). The value for `O=C(COc1ccccc1)N1CCN(c2ccc(-c3ccco3)nn2)CC1` was -12% (inactive); that for `Cc1ccc2nc3sc(Nc4ccc(C)c(Cl)c4)nn3c(=O)c2c1` was -4% (inactive).

Source of the values: PubChem BioAssay AID1272365 (Small Molecule Screening Facility, UW Madison, 2020).
